Measurements taken from PubChem BioAssay AID892 (National Center for Advancing Translational Sciences (NCATS), 2007).
Hit rate of the full screen: of about 75,000 compounds, about 20 (0.03%) were called active. Calls come from the whole dose curve; as a rule, active = well fitted inhibition curve with a large enough effect; inconclusive = small, poorly fitted or top-dose-only effect; inactive = no such curve, though single readings can be large or run the other way. Only a sample is shown.

The compounds below were run against Breast cancer type 1 susceptibility protein (Homo sapiens) (UniProt P38398) (assay: qHTS Assay for Inhibitors of BRCT-Phosphoprotein Interaction (Red Fluorophore)). Settings: BRCT-phosphopeptide binding, red fluorescence polarization; series mostly up to 76.9 µM; activity change, negative = inhibition: at the top concentration.
Method: NIH Molecular Libraries Screening Centers Network [MLSCN]
NIH Chemical Genomics Center [NCGC]
PI Name: Natarajan, Amarnath; University of Texas
A complex of BRCT (C-terminal portion of BRCA1, MW ~35 kDa, His-tagged) and fluorescently labeled pBACH1 phosphorylated 10 aa peptide fragment of BACH1, a helicase implicated in DNA repair, is incubated with library members. Inhibitors of BRCT-pBACH1 binding are detected by a decrease in the fluorescence polarization (FP) of the fluorophore. In order to minimize the effect of fluorescence artifacts and to increase the overall robustness of the screen, the compound library members were incubated in separate reactions with rhodamine-labeled probe-protein complexes. Protein and labeled probes were supplied by Dr. Amarnath Natarajan, Department of Pharmacology and Toxicology, University of Texas Medical Branch Galveston, TX.
Assay Buffer: 16mM Na2HPO4, 4 mM NaH2PO4, 150 mM NaCl, 1 mM EDTA, 1 mM DTT, 0.02% NaN3, and 0.01% Tween 20 at pH 7.3.
Assay Controls: 100 nM TAMRA labeled decapeptide dispensed into columns 3 and 4 to generate negative control (full inhibition of
binding, -100 % activity). 100 nM labeled decapeptide/100 nM protein in columns 1, 2, 5 - 48. Titration of unlabeled decapeptide control (from 10 mM, then 1:2 dilution in duplicate) pin-transferred to column 2, rows 1 to 16. Column 1 is neutral.
Three uL of reagents were dispensed to 1536-well Greiner black solid-bottom plates. Compounds and controls (23 nL) were transferred via Kalypsys PinTool. The plates were incubated for 12 min at room temperature, and then read on ViewLux (Perkin-Elmer) High-throughput CCD imager using BODIPY for the rhodamine-labeled decapeptide probe polarization filter sets. During dispense, reagent bottles were kept submerged into 4 deg C water bath and all liquid lines were covered with aluminum foil to minimize probe and protein degradation. All screening operations were performed on a Kalypsys robotic system (Kalypsys, Inc., San Diego, CA) containing one RX-130 and two RX-90 anthropomorphic robotic arms. The timing and order of assay plates passing through the screening system were adjusted such that each compound library plate was assayed against the fluorescein- and rhodamine-labeled assay systems at immediately adjacent time points.
% is set by controls: 0 for no effect and ±100 for the full control effect.

Breast cancer type 1 susceptibility protein (Homo sapiens), sequence (P38398 whole entry, looked up): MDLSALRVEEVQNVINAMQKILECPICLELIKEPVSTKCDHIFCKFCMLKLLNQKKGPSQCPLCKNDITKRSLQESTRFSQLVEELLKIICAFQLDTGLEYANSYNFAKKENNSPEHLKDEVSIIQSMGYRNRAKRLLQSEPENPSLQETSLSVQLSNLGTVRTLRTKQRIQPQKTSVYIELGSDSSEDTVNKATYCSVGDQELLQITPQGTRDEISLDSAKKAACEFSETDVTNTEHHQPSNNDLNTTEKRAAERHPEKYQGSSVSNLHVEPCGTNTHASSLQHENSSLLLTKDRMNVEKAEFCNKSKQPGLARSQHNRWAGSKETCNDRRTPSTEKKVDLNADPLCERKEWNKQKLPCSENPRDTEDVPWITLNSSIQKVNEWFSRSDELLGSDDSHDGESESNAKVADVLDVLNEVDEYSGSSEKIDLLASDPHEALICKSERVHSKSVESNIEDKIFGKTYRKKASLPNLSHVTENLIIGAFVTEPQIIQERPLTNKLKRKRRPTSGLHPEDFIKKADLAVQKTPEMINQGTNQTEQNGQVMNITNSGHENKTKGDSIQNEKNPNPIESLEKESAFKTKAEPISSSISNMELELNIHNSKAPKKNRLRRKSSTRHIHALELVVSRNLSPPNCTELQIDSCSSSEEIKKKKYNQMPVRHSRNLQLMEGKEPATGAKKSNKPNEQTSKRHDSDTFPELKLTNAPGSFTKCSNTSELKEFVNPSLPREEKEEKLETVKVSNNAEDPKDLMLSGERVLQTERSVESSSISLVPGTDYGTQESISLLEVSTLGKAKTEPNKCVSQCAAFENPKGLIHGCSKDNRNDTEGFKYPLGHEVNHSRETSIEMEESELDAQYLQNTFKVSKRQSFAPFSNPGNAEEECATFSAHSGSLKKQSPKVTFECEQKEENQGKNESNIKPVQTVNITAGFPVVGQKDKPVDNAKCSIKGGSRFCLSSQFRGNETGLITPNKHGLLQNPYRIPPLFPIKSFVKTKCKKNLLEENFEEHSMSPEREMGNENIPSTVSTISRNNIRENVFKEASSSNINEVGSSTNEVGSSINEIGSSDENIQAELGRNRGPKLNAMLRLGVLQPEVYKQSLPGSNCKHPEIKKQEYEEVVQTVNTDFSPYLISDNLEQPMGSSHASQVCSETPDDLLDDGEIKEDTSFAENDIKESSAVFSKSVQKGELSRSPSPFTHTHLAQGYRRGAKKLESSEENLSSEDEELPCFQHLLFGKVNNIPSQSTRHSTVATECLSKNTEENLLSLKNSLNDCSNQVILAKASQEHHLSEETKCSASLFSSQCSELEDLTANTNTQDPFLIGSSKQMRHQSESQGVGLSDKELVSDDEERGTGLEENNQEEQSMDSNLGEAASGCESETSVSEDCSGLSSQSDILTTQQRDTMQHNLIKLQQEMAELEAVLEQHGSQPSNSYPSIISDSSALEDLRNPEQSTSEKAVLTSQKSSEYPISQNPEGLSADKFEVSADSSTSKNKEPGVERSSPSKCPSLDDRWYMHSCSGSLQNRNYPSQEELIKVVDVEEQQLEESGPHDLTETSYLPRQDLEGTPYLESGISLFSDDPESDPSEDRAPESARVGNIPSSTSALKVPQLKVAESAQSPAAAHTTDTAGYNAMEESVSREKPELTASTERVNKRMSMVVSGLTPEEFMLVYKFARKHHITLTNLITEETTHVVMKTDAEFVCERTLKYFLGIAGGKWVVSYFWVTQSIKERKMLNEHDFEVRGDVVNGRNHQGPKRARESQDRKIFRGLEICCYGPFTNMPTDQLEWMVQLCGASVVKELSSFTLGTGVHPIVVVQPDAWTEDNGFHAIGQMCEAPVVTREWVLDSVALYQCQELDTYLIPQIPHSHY

Activity change, negative = inhibition, inactive:
CCOC(=O)Nc1ccc2c(c1)N(C(=O)CN1CCN3CCCC3C1)c1ccccc1CC2 (stereo not given) -0.847%
COc1ccc(C)cc1-n1nnnc1SCC(=O)c1cc(C)n(Cc2ccco2)c1C 0.289%
O=C(CN1CCN(c2ccccc2F)CC1)c1ccc2c(c1)OCO2 -0.354%
COc1ccc(OC)c(NC(=O)CN2CCN(C(=O)c3ccco3)CC2)c1 -0.4%
COCCn1nnnc1C(c1ccccc1Cl)N1CCN(c2ccccc2OC)CC1 (stereo not given) 0.147%
COC(=O)[C@@H]1C[C@@]2(O)[C@H](O)[C@H](O)[C@H](O)C[C@H]2N1CC1CCCCC1 1.56%
CC(C)Oc1ccc(C2NC(=O)NC2=O)cc1 (stereo not given) 0.371%
O=C(CN(Cc1ccccc1)C(=O)c1ccc2c(c1)OCCO2)NCc1ccc2c(c1)OCO2 0.515%
CC(=O)N1CCC2(CCCN(Cc3ccccc3)C2)CC1 -2.8%
COc1ccccc1NC(=O)CSc1nnc(Cc2cccn2C)n1-c1ccc(F)cc1 -0.19%
O=C(CSc1ncccn1)NC(=O)NCc1ccccc1 -0.146%
Cc1ccsc1C(=O)OCC(=O)c1cc(C)n(CC2CCCO2)c1C (stereo not given) -2.25%
COc1ccc(NC(=O)CCNC(=O)Cn2ccc3ccccc3c2=O)c(OC)c1 1.77%
Cc1ccccc1CSc1nnc(-c2cccnc2)n1N -1.84%
COc1cc(C(=O)N(Cc2ccc(N(C)C)cc2)C2CCS(=O)(=O)C2)cc(OC)c1OC (stereo not given) -2.5%
CCCCCCN(C(=O)CCCCCN1C(=O)NC(c2ccc(C(F)(F)F)cc2)C(C(=O)OCc2ccccc2)=C1C)C(C(=O)NCCCC)c1ccc(OCC(=O)OC)c(C(=O)OC)c1 (stereo not given) -1.73%
CC1CCc2sc3nc(N4CCN(CCO)CC4)n4ncnc4c3c2C1 (stereo not given) -1.52%
Cc1ccc(NC(=O)N2CCC(C(=O)NCc3ccc(F)cc3)CC2)cc1 -0.897%
CC(CCC(=O)O)C1CCC2C3C(O)C[C@@H]4CC(O)CC[C@@]4(C)C3CC[C@@]12C (stereo not given in full)
Cn1c(=O)c2[nH]c(NCC3CCCO3)nc2n(-c2ccccc2)c1=O (stereo not given) 0.15%
FC(F)(F)c1cccc(Nc2ncnc3ccccc23)c1 0.0326%
CCOC(=O)C1CCN(C(=O)Nc2ccc(Cl)cc2)CC1 -0.981%
CCS(=O)(=O)N1CCC(C(=O)N2CCN(c3ccccc3)CC2)CC1 -1.29%
CCN(CC)CCNC(=O)C1c2ccccc2C(=O)N(C)C1c1cn(C)c2ccccc12 (stereo not given) 1.12%
CCCCC(=O)Nc1cc(C)c2c(=O)oc3ccccc3c2n1 1.23%
COc1ccc(CCNC(=O)CSc2nnc(-c3cccc(F)c3)o2)cc1OC -0.833%
COC(=O)C1=C(C)OC(N)=C(C#N)C1c1cc(OC)ccc1OC (stereo not given) -1.63%
C[C@H](CCC(=O)NCC(=O)O)[C@H]1CC[C@H]2[C@H]3[C@@H](C[C@@H](O)[C@]12C)[C@]1(C)CC[C@H](O)C[C@@H]1C[C@@H]3O 1.09% [at 34.4 µM]
CCOc1ccccc1NC(=O)c1cc(S(=O)(=O)N2CCC3(CC2)OCCO3)ccc1F -0.357%
COC(=O)CC1C(C)(C)C(OC(C)=O)C2CC3=C4CC(=O)OC(c5ccoc5)[C@]4(C)CCC3[C@@]1(C)C2=O (stereo not given in full) -0.484%
CCOc1cc(CO)ccc1OCC(=O)N1CCCCC1 0.944%
O=C(Nc1nc2cc3c(cc2s1)OCCO3)c1cccc(S(=O)(=O)N2CCOCC2)c1 0.128%
CN(C(=O)COc1nnc(-c2cccs2)c(-c2cccs2)n1)c1ccccc1 0.0324%
COCC(C)n1c(SCc2ccc(C(=O)OC)o2)nc2ccccc2c1=O (stereo not given) 0.312%
CO[C@H]1COC(=O)[C@@H](OCc2ccccc2)/C=C\[C@H](C)[C@@H](OC)COC(=O)[C@H](OCc2ccccc2)/C=C\[C@@H]1C 3% [at 15.4 µM]
CCC(c1nnnn1C1CCCC1)N1CCN(C(=O)c2ccco2)CC1 (stereo not given) -1.2%
CC1CCCCN1CC(=O)NCc1ccc2c(c1)OCO2 (stereo not given) 1.54%
O=C(NCc1ccccn1)c1c(O)c2c([nH]c1=O)CCCC2 0.105%
O=C(CC1OC(=O)c2ccccc21)NC1CCCCC1 (stereo not given) -2.01%
COc1ccc(-c2nc(CS(=O)CC(=O)NCc3ccccn3)c(C)o2)cc1 (stereo not given) -19%
Cc1nnc(SCc2cc(=O)[nH]c(N3CCN(Cc4ccccc4)CC3)n2)s1 0.597%
CC(C)NC[C@H](O)c1ccc2ccccc2c1
Cc1nc2nc3c(cn2n1)C(=O)CC(c1ccccc1)C3 (stereo not given) 2%
COCCCNC(=O)Cn1cc(C(=O)C2CC2)c2ccccc21 0.296%
CN(c1ccc(C(=O)N2CCc3ccccc3C2)cc1)S(C)(=O)=O 0.655%
COCCCNC(=O)COc1cc(C)c(Cl)c(C)c1 -0.153%
Cc1cccc(OCc2nnc(SCC(=O)N3CCN(C(=O)c4ccco4)CC3)n2C)c1C -1.17%
CCCOC(=O)Nc1sc2c(c1C(=O)OCC)CCC2 -0.873%
CCOC(=O)c1cnc(-n2nc(C)cc2C)nc1-n1nc(C)cc1C 1.6%
CN(C(=O)CSc1nnnn1-c1ccccc1)C1CCCCC1 0.11%
Cc1ccc(Cn2ccc(NC(=O)c3cc(C(C)C)on3)n2)cc1 -1.44%
COc1ccccc1N1CCN(C(=O)c2c(-c3c(Cl)cccc3Cl)noc2C)CC1 -1.13%
Cc1ccccc1NC(=O)Cc1nnc(SCC(=O)N2CCN(c3ccccc3)CC2)n1C -0.997%
CCCCCCC(=O)N(O)C1CC(=O)N(c2ccccc2)C1=O (stereo not given) 0.0619%
C=CCNC(=O)C12CC3CC(C1)CC(C(=O)NCC=C)(C3)C2 1.88%
COC(=O)N1CCC2(CCCN(c3ccncc3)C2)CC1 0.168%
O=C1NC(c2cc3c(cc2Cl)OCO3)Oc2ccccc21 (stereo not given) -0.188%
COC(=O)[C@H](C)[C@H]1C[C@]1(C)[C@H](NC(=O)OCc1ccccc1)c1ccccc1 -0.78%
CN(c1ccccc1)c1ccc(/C=c2\s/c(=C(/C#N)C(=O)C(C)(C)C)n(Cc3ccco3)c2=O)cc1 0.0549%
Cc1cccc(NC(=O)CSC(N)=O)c1C 1.83%
Cc1ccc(N)cc1-n1c(C)ccc1C -0.377%
CCCCOc1ccc(NC(=O)CSCC(=O)OCC)cc1 1.6%
CCOCCc1c(O)nc(SCC(=O)NCc2ccco2)[nH]c1=O 0.81%
Cc1cc(NS(=O)(=O)c2ccccc2)no1 0.303%
CCOC(=O)C1CCc2nc3ccccc3c(=O)n21 (stereo not given) 0.238%
Cc1ccccc1N1CCN(S(=O)(=O)C[C@@]23CC[C@H](C[C@H]2NC(=O)[C@@H](N)CCS(C)(=O)=O)C3(C)C)CC1 1.13%
CC(=O)N1CCN(c2ccc(NCc3ccc(C(C)C)cc3)cc2)CC1 -0.552%
O=C(CC1(O)C(=O)N(CN2CCOCC2)c2ccccc21)c1ccccc1 (stereo not given) -1.06%
O=C(CCSc1ccccc1)NCCSc1ccccn1 -0.965%
Cc1cc(C)c2cc(CN(Cc3cccs3)Cc3nnnn3CC3CCCO3)c(=O)[nH]c2c1 (stereo not given) 0.129%
N#CCC(=O)NC(=O)NCC1CC1 -0.938%
O=C1Nc2ccccc2C12Nc1ccccc1S2 (stereo not given) -1.05%
Cc1nc2ccc(C(=O)N3CCSCC3)cc2s1 0.85%
CN1CCN(c2ncncc2-c2ccc(C(=O)N(C)C)cc2)CC1 0.793%
CC1(C)SC2C(NC(=O)COc3ccccc3)C(=O)N2C1C(=O)O (stereo not given) 1.66%
CCn1cc(C(=O)N2CCN(C3CCCCC3)CC2)c2cc(OC)c(OC)cc2c1=O -2.62%
CN1[C@@H]2CC[C@H]1CC(NC(=O)c1nn(C)c3ccccc13)C2 (stereo not given in full) -2.5%
CC(C)(C)Oc1ncc(Br)c(OC(C)(C)C)n1 -0.0878%
C[N+](C)(C)CCCCCNCC12CC3CC(CC(C3)C1)C2 2.52%
CCCC(C(=O)N1CCOCC1)N1C(=O)C2C3C=CC(C3)C2C1=O (stereo not given) -0.786%
CN1CCCC(OC(=O)COc2ccc(Br)cc2)C1 (stereo not given) 0.984%
CCC1=C(OC(=O)N(CC)CC)N2C(=O)OC(=NCCc3c[nH]c4ccccc34)[C@]2(C)[C@H]2C1=CC[C@H]1C(=O)N(CC)C(=O)[C@H]12 -2.69%
COC(=O)C1C(=O)c2c([nH]c(C(=O)OCCSC)c2C)CC1C (stereo not given) -0.968%
CC(C)(C)[Si](OCC[C@@H]1C[C@@]1(C)[C@@H](NP(=O)(c1ccccc1)c1ccccc1)c1ccccc1)(c1ccccc1)c1ccccc1 0.34%
COc1ccc(-c2oc3cc(OC)ccc3c2C(=O)c2ccc(C#N)cc2)cc1 -0.0684%
CCOC(=O)c1c(C)[nH]c(C)c1C(=O)CSc1nc(N)cc(N)n1 3.67%
O=C1c2ccccc2C(O)N1Cc1ccccc1Cl (stereo not given) 0.325%
CSc1nnc2c(n1)OC(c1ccsc1)N(C(C)=O)c1ccccc1-2 (stereo not given) -0.404%
COC(=O)c1ccc(CSc2ccccc2C)o1 -1.04%
COc1ccc(-c2nc3cnc(Oc4ccccc4)nc3n(Cc3cccs3)c2=O)cc1 -1.57%
CC1=NC2(CCCc3c2no[n+]3[O-])N(O)C1(C)C (stereo not given) -0.694%
COc1cc(C2C(C(=O)c3ccc(C)o3)=C(O)C(=O)N2Cc2cccnc2)ccc1O (stereo not given) 0.46%
Cc1c(-c2nn(C)c(=O)c3ccccc23)oc2ccc(F)cc2c1=O 0.563%
O=C(C1CCN(CC2CCCCC2)CC1)N1CCCC1 -0.503%
COC(=O)[C@@H]1C[C@@]2(O)[C@@H](O)[C@@H](O)[C@@H](O)C[C@H]2N1Cc1ccc(C)s1 1.57%
CC(C)(C)c1ccc(C(=O)CSc2ncn[nH]2)cc1 -3.08%
C=CCSc1nnc(Cn2c(=O)sc3ccccc32)n1C -0.684%
CCCC(=O)Nc1ccc(Cl)c(NC(=O)c2ccc(Br)o2)c1 -0.589%
NC(=O)CSc1oc(-c2cccs2)nc1S(=O)(=O)c1ccccc1 -0.411%
COC(=O)c1cn(C)c2ccc(S(=O)(=O)N3CC(C)CC(C)C3)cc2c1=O (stereo not given) 0.974%
COc1ccc(-c2nnc(SCC(=O)NC3CCCCC3)o2)cc1OC -0.73%
Cc1ccccc1-c1nc(N(C)Cc2ccco2)c2ccccc2n1 -1.42%
CC(C)OCCCNC(=O)CNC(=O)c1cccs1 2%
Cc1ccc2cccc(O)c2[n+]1[O-] 0.606%
O=C(c1ccc(=O)[nH]c1)N(Cc1ccco1)C1(C(=O)NC2CCCCC2)CCCCC1 0.273%
